Measured values: PubChem BioAssay
A number with no mark means an inactive call. The rule behind the calls is not given here.

What follows are molecules tested against Pantothenate synthetase (Mycobacterium tuberculosis (strain ATCC 25618 / H37Rv)) (UniProt P9WIL5) (assay: Recombinant Mtb pantothenate synthetase (PanC) inhibitors, coupled enzyme, confirmatory (AID 375;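 note: 0% = full reaction with vehicle and 100% = no enzyme background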)). Details: coupled enzyme assay; at 10 µM, hits give high values.
Sequence of Pantothenate synthetase (Mycobacterium tuberculosis (strain ATCC 25618 / H37Rv)) (P9WIL5 whole entry, looked up): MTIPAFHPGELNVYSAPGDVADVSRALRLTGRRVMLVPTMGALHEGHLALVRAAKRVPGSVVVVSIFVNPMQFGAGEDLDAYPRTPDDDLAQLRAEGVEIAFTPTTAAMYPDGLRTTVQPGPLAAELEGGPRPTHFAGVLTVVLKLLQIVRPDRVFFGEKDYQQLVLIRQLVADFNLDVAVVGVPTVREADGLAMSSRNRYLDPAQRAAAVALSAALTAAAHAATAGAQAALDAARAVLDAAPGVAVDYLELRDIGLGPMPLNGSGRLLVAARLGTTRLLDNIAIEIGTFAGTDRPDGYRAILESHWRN

| Structure (SMILES) | inhibition [%] |
| --- | --- |
| Cc1ccc2nc3c(cc2c1)CN(Cc1ccco1)C(=NCC1CCCO1)S3 (stereo unspecified) | 0 |
| CCOCCn1cnc2sc(C(=O)Nc3nc(C)c(C(=O)OCC)s3)c(C)c2c1=O | 13 |
| COc1ccccc1C(=O)n1nc(-c2ccc(Cl)cc2)nc1N | 3 |
| COc1ccc(-n2nnnc2-c2cccc(OC)c2)cc1 | 0 |
| Cc1sc(NC(=O)CSc2nc(N)n(CC(=O)c3ccccc3)n2)c(C#N)c1C | 4 |
| CC1C/C=C/C=C/C=C/C=C/C(O[C@@H]2O[C@H](C)[C@@H](O)[C@H](N)[C@@H]2O)CC2OC(O)(CC(O)CC3OC3/C=C/C(=O)O1)CC(O)C2C(=O)O (stereo partly specified) | 5 |
| Nc1nc(N2C(=O)C3CC=CCC3C2=O)nn1-c1ccccc1 (stereo unspecified) | 0 |
| CC(=O)Nc1c(O)[nH]c2ccccc12 | 0 |
| Cc1ccc2nc3c(cc(C(=O)NCC4CCCO4)n3C)c(=O)n2c1 (stereo unspecified) | 0 |
| CCC(=O)N1C(=O)CCN(C(C)=O)c2ccccc21 | 0 |
| CC(C(=O)N1CCCCC1)n1ncn2cccc2c1=O (stereo unspecified) | 0 |
| O=S(=O)(NCCc1ccccn1)c1cccs1 | 3 |
| COCCn1c(SCC(=O)Nc2ccc3c(c2)OCCO3)nc2c(c1=O)SC(C)C2 (stereo unspecified) | 3 |
| O=C(CN1CCN(Cc2ccc3c(c2)OCO3)CC1)Nc1ccc2c(c1)OCCO2 | 0 |
| CC1CCCCN1CCNS(=O)(=O)c1ccc2c(c1)oc(=O)n2C (stereo unspecified) | 0 |
| CCN(CC)CCOC(=O)c1ccc(NC(=O)COc2cc(=O)n(CC)c3ccccc23)cc1 | 2 |
